A short description of test [1]: antimalarial activity against Dd2 strain (AID 2302;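 active = growth inhibition above 50% at the single 2 µM test dose, taken to imply half-maximal potency below 2 µM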;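 also: 0% = DMSO untreated growth and 100% = chloroquine plus artemisinin killed control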). The note with it: P. falciparum Dd2 in RBCs, LDH growth readout, 72 h; at 2 µM; stronger effect = higher value.
Test [2] in a line: human hepatoma cell viability loss – ATP luminescence, cytotoxicity control for P. falciparum antimalarial project, primary screen (AID 2303;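 active = inhibition above 50%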;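 also: 0% = DMSO wells and 100% = digitonin-killed cells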). The note with it: HepG2 viability, 24-48 h, at 10 µM, stronger effect = higher value.
Test [3] deals with L-lactate dehydrogenase (Plasmodium falciparum (isolate CDC / Honduras)) (UniProt Q27743). As to the kind of experiment: PfLDH activity inhibition – cell lysate, 3D7 strain, counter-screen for P. falciparum growth inhibition project (AID 2304).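 Also: 0% = vehicle and 100% = reference inhibitor.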 The following applies: P. falciparum 3D7 crude extract, LDH APAD/NBT absorbance; at 2 µM; stronger effect = higher value.
Sequence of L-lactate dehydrogenase (Plasmodium falciparum (isolate CDC / Honduras)) (Q27743 whole entry, looked up): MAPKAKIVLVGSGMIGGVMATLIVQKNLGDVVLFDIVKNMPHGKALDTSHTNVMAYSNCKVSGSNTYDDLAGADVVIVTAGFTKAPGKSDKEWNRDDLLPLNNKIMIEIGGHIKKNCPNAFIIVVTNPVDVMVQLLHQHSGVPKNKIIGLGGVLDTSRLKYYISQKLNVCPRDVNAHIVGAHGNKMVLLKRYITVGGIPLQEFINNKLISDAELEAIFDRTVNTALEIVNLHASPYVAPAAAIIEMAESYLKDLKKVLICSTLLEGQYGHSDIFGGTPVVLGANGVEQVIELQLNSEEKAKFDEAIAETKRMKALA
Test [4] in a line: inhibition of 3D7 malaria parasite growth – strain 3D7 (AID 2306).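 Also: 0% = DMSO wells and 100% = chloroquine plus artemisinin control wells.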 The note with it: P. falciparum 3D7 erythrocytic growth, LDH absorbance, 72 h; at 2 µM; stronger effect = higher value.
Test [5] has as its target Calcium-dependent protein kinase 1 (Plasmodium falciparum (isolate 3D7)) (UniProt P62344). Put plainly: PfCDPK1 kinase inhibitors, biochemical, TCAMS library (AID 1159585; cut-off not given, nearly all actives have IC50 up to about 0.98 µM;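 also: inhibitors leave more ATP so luminescence rises with inhibition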). The following applies: recombinant PfCDPK1, Kinase-Glo ATP depletion luminescence.
Test [6] addresses Plasmodium falciparum protein kinase 6 (PK6, PF3D7_1337100) (UniProt Q8IDW1). Put plainly: PfPK6 kinase inhibitors, biochemical, TCAMS library (AID 1159586). The following applies: recombinant PfPK6, Kinase-Glo ATP depletion luminescence.
For test [7], the target named is Protein kinase 7 (PK7), Plasmodium falciparum 3D7 (PF3D7_0213400) (UniProt Q7YTF7). As to the kind of experiment: inhibition of Plasmodium PK7 catalytic activity – biochemical, TCAMS antimalarial set, Kinase-Glo luminescence (AID 1159587). The note with it: recombinant PfPK7, Kinase-Glo ATP depletion luminescence.
Sequence of Protein kinase 7 (PK7), Plasmodium falciparum 3D7 (PF3D7_0213400) (Q7YTF7 1-343): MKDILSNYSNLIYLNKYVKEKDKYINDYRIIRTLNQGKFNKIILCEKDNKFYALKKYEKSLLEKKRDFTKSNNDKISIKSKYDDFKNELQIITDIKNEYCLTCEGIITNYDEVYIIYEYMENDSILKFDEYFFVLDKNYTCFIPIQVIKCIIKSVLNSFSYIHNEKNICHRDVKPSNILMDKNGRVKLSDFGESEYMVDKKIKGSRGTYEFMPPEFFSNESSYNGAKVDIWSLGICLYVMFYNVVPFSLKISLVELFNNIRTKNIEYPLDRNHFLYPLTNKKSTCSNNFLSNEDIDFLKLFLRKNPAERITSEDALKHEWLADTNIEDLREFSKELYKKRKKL
Test [8] concerns the target Calcium-dependent protein kinase 4 (Plasmodium falciparum (isolate 3D7)) (UniProt Q8IBS5). As to the kind of experiment: PfCDPK4 kinase inhibitors, biochemical, TCAMS library (AID 1159588; cut-off not given, nearly all actives have IC50 up to about 0.91 µM). The following applies: recombinant PfCDPK4, Kinase-Glo ATP depletion luminescence.

The structures appear in SMILES notation. A number with no mark means an inactive call. For some of these results: Results with a measured potency or affinity are listed apart. Calls of active or inactive are those of the source. Unless noted, no rule for the calls is given here.

Sequence of Plasmodium falciparum protein kinase 6 (PK6, PF3D7_1337100) (Q8IDW1 1-305): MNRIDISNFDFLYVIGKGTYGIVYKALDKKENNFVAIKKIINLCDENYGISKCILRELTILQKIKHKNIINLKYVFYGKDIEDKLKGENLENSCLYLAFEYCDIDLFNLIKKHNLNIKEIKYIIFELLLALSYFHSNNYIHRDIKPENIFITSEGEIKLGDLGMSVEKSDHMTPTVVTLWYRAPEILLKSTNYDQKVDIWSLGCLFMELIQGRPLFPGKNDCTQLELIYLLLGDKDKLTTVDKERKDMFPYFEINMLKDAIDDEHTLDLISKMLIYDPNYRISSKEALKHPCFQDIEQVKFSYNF
Sequence of Calcium-dependent protein kinase 1 (Plasmodium falciparum (isolate 3D7)) (P62344 whole entry, looked up): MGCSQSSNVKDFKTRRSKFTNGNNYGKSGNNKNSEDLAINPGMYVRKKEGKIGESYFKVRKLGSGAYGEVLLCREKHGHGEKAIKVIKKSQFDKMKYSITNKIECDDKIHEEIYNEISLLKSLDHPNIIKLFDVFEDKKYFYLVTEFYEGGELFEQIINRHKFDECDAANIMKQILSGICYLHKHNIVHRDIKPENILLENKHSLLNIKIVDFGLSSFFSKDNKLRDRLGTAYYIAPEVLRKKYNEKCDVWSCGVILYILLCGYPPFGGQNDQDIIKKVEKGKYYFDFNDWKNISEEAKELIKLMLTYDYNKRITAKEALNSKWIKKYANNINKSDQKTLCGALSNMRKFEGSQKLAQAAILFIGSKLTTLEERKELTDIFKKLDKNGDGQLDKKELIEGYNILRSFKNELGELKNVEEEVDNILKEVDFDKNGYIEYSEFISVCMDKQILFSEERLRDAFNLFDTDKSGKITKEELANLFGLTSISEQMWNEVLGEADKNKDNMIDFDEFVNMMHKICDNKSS
Sequence of Calcium-dependent protein kinase 4 (Plasmodium falciparum (isolate 3D7)) (Q8IBS5 whole entry, looked up): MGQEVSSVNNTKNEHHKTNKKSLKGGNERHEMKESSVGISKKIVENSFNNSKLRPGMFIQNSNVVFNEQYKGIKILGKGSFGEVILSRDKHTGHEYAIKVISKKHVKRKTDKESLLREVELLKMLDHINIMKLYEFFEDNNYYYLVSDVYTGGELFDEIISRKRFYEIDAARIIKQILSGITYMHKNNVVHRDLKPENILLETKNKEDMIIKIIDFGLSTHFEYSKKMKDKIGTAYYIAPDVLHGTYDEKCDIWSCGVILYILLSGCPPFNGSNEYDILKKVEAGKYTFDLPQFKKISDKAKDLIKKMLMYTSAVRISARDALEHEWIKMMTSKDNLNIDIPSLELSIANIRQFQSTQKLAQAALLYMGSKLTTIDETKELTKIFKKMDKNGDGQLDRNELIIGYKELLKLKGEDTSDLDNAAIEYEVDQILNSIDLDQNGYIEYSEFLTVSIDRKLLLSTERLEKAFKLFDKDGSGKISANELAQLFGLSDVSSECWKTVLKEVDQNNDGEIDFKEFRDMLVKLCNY

In the case of `Fc1ccc2[nH]cc(CCNCc3ccc(-c4cccc(-c5nc6ccccc6[nH]5)c4)cc3)c2c1`, the growth inhibition in test [1] was 99% (active); in test [4] it was 100% (active). Moreover, the inhibition in test [2] was 69% (active); in test [3], -3%. Besides, the result in test [5], in test [6], in test [7] and in test [8] was inactive.
Take `N#CCCN1CCN(Cc2cccc(-c3ccc(-c4nc5ccccc5[nH]4)cc3)c2)CC1`: the growth inhibition is 20% in test [1] and 93% (active) in test [4]. Further, the inhibition in test [2] was 18%; in test [3], -9%. Also, the result in test [5], in test [6], in test [7] and in test [8] was inactive.
Consider `O=[N+]([O-])c1cccc(CNC2CCN(Cc3ccc(-c4ccccc4)cc3)CC2)c1`, for which the growth inhibition in test [1] was 96% (active); in test [4] it was 100% (active). Moreover, the figures for the inhibition in test [2] and in test [3] were 25% and 1%, respectively. For the same compound, the outcome in test [5], in test [6], in test [7] and in test [8] was inactive.
Take `O=C(Nc1ccc(Cn2ncc(N3CCCNCC3)c(Cl)c2=O)cc1)Nc1cc(C(F)(F)F)cc(C(F)(F)F)c1`: the growth inhibition in test [1] was 29%; in test [4], 100% (active). Also, the inhibition is 25% in test [2] and 3% in test [3]. In addition, the outcome in test [5], in test [6], in test [7] and in test [8] was inactive.
For the compound `Cc1[nH]c(C)c(-c2ccc(Oc3ccc(OC(F)(F)F)cc3)cc2)c(=O)c1I`, the growth inhibition in test [1] was 96% (active); in test [4], 95% (active). Further, the results for the inhibition in test [2] and in test [3] were 3% and -3%, respectively. For the same compound, the result in test [5], in test [6], in test [7] and in test [8] was inactive.
On to `N#Cc1cccc(CN2CCCN(Cc3cccc(C(=O)Nc4ccc(Cl)cc4)c3)CC2)c1`, for which the growth inhibition in test [1] is 9%; in test [4], 82% (active). Moreover, the figures for the inhibition in test [2] and in test [3] were 46% and 1%, respectively. Besides, the result in test [5], in test [6], in test [7] and in test [8] was inactive.
For `Cc1cc(N(C)C)nc(Nc2ccc(NC(=O)c3c(F)cccc3Cl)cc2)n1`, the results for the growth inhibition in test [1] and in test [4] were 36% and 90% (active), respectively. Moreover, the inhibition in test [2] is 15%; in test [3] it was 4%. Moreover, the outcome in test [5], in test [6], in test [7] and in test [8] was inactive.
For the compound `Cc1nc(-c2nc(NCCc3cnccn3)ncc2-c2ccsc2)sc1C`, the growth inhibition is 40% in test [1] and 98% (active) in test [4]. Moreover, the inhibition was -7% in test [2] and 0% in test [3]. Besides, the outcome in test [5], in test [6], in test [7] and in test [8] was inactive.
For the compound `Cc1cccc(C)c1CNc1cccc(-c2nc(C)c(C)[nH]2)c1`, the growth inhibition was 44% in test [1] and 99% (active) in test [4]. The inhibition is 58% (active) in test [2] and -3% in test [3]. The outcome in test [5], in test [6], in test [7] and in test [8] was inactive.
As for `CCCN(c1ccc(C(F)(F)F)cc1[N+](=O)[O-])S(=O)(=O)C(c1ccccc1)c1ccc(C(F)(F)F)cc1[N+](=O)[O-]` (stereo not given), the growth inhibition in test [1] was 49%; in test [4], 94% (active). In addition, the inhibition is -11% in test [2] and 1% in test [3]. The outcome in test [5], in test [6], in test [7] and in test [8] was inactive.
Consider `CCCCCOc1c(CCC)cc(Cc2cnc(N)nc2N)cc1CCC`, for which the growth inhibition in test [1] was -3%; in test [4], 94% (active). The inhibition was 58% (active) in test [2] and -2% in test [3]. The outcome in test [5], in test [6], in test [7] and in test [8] was inactive.
With `CC(C)(C)c1ccc(CN2CCCCC(NC(=O)c3cc(-c4ccccc4F)cs3)C2)cc1` (stereo not given), the growth inhibition in test [1] was 99% (active); in test [4] it was 101% (active). Further, the figures for the inhibition in test [2] and in test [3] were 6% and 3%, respectively. Moreover, the result in test [5], in test [6], in test [7] and in test [8] was inactive.
Consider `CN1CCN(CCCN(Cc2ccc(-c3cccc(CNCc4ccc5c(c4)OCO5)c3)cc2)C(=O)CCC2CCCC2)CC1`, for which the growth inhibition in test [1] is 85% (active); in test [4], 92% (active). In addition, the inhibition in test [2] is 24%; in test [3], -5%. In addition, the result in test [5], in test [6], in test [7] and in test [8] was inactive.
With `CN(C)Cc1ccc(-c2ccc(NC(=O)c3ccc4c(=O)n(Cc5ccccc5)cnc4c3)cc2)cc1`, the growth inhibition in test [1] was 39%; in test [4], 100% (active). The inhibition was 94% (active) in test [2] and -2% in test [3]. For the same compound, the outcome in test [5], in test [6], in test [7] and in test [8] was inactive.
With `Fc1ccc2nc(-c3cccc(-c4ccc(CN5CCN(CCN6CCOCC6)CC5)cc4)c3)[nH]c2c1`, the growth inhibition is 100% (active) in test [1] and 101% (active) in test [4]. Besides, the values for the inhibition in test [2] and in test [3] were 30% and -3%, respectively. Besides, the outcome in test [5], in test [6], in test [7] and in test [8] was inactive.
Regarding `O=C(NCCN1CCCC1)c1cccc(-c2ccc(-c3nc4ccc(C(F)(F)F)cc4[nH]3)cc2)c1`, the growth inhibition in test [1] is 99% (active); in test [4] it was 101% (active). Besides, the inhibition in test [2] was 34%; in test [3], -3%. Also, the result in test [5], in test [6], in test [7] and in test [8] was inactive.
For the compound `C=C(C)Cn1cc(C2CCN(CCN3CCC(CNC(=O)c4ccc(-c5ccc(C#N)cc5)cc4)CC3)CC2)c2ccccc21`, the growth inhibition is 94% (active) in test [1] and 99% (active) in test [4]. For the same compound, the inhibition is 64% (active) in test [2] and -3% in test [3]. Moreover, the result in test [5], in test [6], in test [7] and in test [8] was inactive.
As for `O=C(Nc1ccc(Cl)cc1)Nc1cccc(-c2ccc(-c3nc4ccc(F)cc4[nH]3)cc2)c1`, the values for the growth inhibition in test [1] and in test [4] were 99% (active) and 101% (active), respectively. Besides, the inhibition in test [2] was 73% (active); in test [3] it was -1%. Moreover, the result in test [5], in test [6], in test [7] and in test [8] was inactive.
For `Oc1ccc2[nH]c(-c3cccc(F)c3)nc2c1CN1CCC(N2CCCC2)CC1`, the growth inhibition in test [1] is 54% (active); in test [4], 100% (active). The inhibition in test [2] is 0%; in test [3], -6%. Further, the outcome in test [5], in test [6], in test [7] and in test [8] was inactive.
Take `COc1ccc(C(=O)NCCCCN2CCC(c3ccc4c(c3OC)CCCC4)CC2)cc1-c1ccc(C(F)(F)F)cc1`: the growth inhibition in test [1] was 56% (active); in test [4], 100% (active). The inhibition was 67% (active) in test [2] and 5% in test [3]. Moreover, the outcome in test [5], in test [6], in test [7] and in test [8] was inactive.

The values are drawn from PubChem BioAssay.
